DT40 TDP1 no CPT – qHTS for Inhibitors of human tyrosyl-DNA phosphodiesterase 1 (TDP1): qHTS in cells in absence of CPT; DT40 Tdp1-/- hTDP1 cells, no CPT, ATP luminescence, 48 h; Potency, µM (top dose mostly 46.2 µM), inactives show at the top dose activity change, negative = growth inhibition, usual class: inhibitors; actives 15% (n = 420,000); also: nearly all actives have a fitted effect of over 55% in size
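Chicken DT40 Tdp1-/- cells stably complemented with human TDP1 were seeded at 400 cells/well with DMSO in place of 20 nM camptothecin. After compound pinning, cells grew at least 48 hr at 37 °C; viability read by CellTiter-Glo luminescence.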
Gal4-VP16 FLuc – VP16 counterscreen qHTS for inhibitors of ROR gamma transcriptional activity. Drosophila S2 Gal4-VP16 UAS-luciferase, luminescence, 20 h. actives 3.5% (n = 310,000). AID 2546, 2010. Potency, µM (doses to about 53.6 µM), for the others: top-dose activity, negative = inhibition, hits mostly inhibitors;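 also: Gal4-VP16 expression switched on by copper sulfate through the metallothionein promoter; nearly all actives have a fitted effect of over 50% in size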
RORg inh – qHTS for inhibitors of ROR gamma transcriptional activity; Drosophila S2 Gal4-RORgamma UAS-luciferase reporter, 20 h; Potency, µM (series often up to 53.6 µM), without a hit: at the highest dose activity change, negative = inhibition, actives largely listed as inhibitors; actives 5.4% (n = 310,000); AID 2551, 2010; also: nearly all actives have a fitted effect of over 60% in size
Target sequence (P51450 whole entry, looked up, the tested form may be a part): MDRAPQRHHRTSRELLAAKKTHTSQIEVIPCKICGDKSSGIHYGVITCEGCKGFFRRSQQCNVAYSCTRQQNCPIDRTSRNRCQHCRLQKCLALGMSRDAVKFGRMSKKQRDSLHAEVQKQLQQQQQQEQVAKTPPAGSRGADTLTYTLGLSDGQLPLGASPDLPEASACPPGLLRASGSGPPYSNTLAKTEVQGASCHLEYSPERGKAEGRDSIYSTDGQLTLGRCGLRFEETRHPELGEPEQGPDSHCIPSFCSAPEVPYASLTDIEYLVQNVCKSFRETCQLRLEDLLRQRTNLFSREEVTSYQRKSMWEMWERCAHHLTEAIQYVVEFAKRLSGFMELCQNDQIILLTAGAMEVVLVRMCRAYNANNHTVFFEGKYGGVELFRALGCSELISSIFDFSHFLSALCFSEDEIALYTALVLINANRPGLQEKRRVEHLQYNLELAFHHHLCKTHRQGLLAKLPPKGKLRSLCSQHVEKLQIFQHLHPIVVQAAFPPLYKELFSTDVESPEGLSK
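Stable Schneider cell line, Gal4 DNA-binding domain fused to ROR gamma, UAS-luciferase. Cmpd 1 hr RT → CuSO4 700 uM final → 20 hr RT → luciferase reagent 10 min → luminescence.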
TDP1 inh – qHTS Assay for Inhibitors of Tyrosyl-DNA Phosphodiesterase (TDP1); actives 0.28% (n = 350,000); recombinant TDP1, AlphaScreen DNA substrate cleavage; Tyrosyl-DNA phosphodiesterase 1 (Homo sapiens), Q9NUW8; Potency, µM (series often up to 130 µM), for inactives: at the top dose activity change, negative = inhibition, usual class: inhibitors; also: nearly all actives have a fitted effect of over 40% in size
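Compounds were preincubated with Tdp1 (1 nM final) for 15 min at room temperature before substrate (15 nM final) started a 5 min reaction; beads (10 ug/ml final) were then added for 10 min before AlphaScreen detection.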
TDP1 cell CPT – qHTS for Inhibitors of human tyrosyl-DNA phosphodiesterase 1 (TDP1): qHTS in cells in presence of CPT. actives 12% (n = 420,000). chicken DT40 Tdp1-/-;hTDP1 cells + 20 nM CPT, ATP luminescence, 48 h. Potency, µM (highest dose often 46.2 µM), without a hit: top-dose activity change, negative = growth inhibition, most hits filed as inhibitors; also: nearly all actives have a fitted effect of over 55% in size
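Cell growth measured by CellTiter-Glo luminescence after a minimum 48 h, 37 C compound exposure with 20 nM CPT in Tdp1-knockout DT40 cells stably expressing hTDP1, seeded 400/well; qHTS titration format.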
* hit, by the source's call; ? = inconclusive; / = not tested or not shown; [ ] = dose if it differs, or a comment. The list is not random: actives were taken first. Their share in the collection is about 19%. Calls follow the shape of the dose curve; as a rule, active = well fitted curve in the direction sought with a large enough effect; inconclusive = small, poorly fitted or top-dose-only effect, or another doubt; inactive = no such curve, though single readings can be large; an effect the other way counts as inactive or inconclusive. % is scaled to controls: 0 for no effect and ±100 for the full control effect; potency is read from the fitted curve at half-maximal effect.

SMILES | DT40 TDP1 no CPT | Gal4-VP16 FLuc | RORg inh | TDP1 inh | TDP1 cell CPT
COc1ccc(Cl)cc1NC(=O)c1ccc(CN2C(=O)CCn3nc(C)cc32)cc1 | ? | / | / | 6% | ?
Cc1cc(C)cc(NC(=O)CSc2nc3ccccc3nc2N2CCCCC2)c1 | ? | 2% | ? | / | ?
COc1ccc(CCNCc2c(C(=O)O)c(C)n(Cc3ccccc3C)c2C)c(OC)c1 | 18µM* | / | / | 3% | ?
CC1=C(C(=O)N(C(C)C)C(C)C)CC(CC(=O)NC2CCCC2)C(=O)N1CCC1=CCCCC1 (stereo unspecified) | 23µM* | / | / | / | ?
COC(=O)c1cccc(NC(=O)CSc2nc(O)c(-c3ccccc3)c(=O)[nH]2)c1 | 17% | -7% | 7% | / | -1%
CCCCCOc1ccc(C(=O)N(Cc2ccco2)C2CCS(=O)(=O)C2)cc1 (stereo unspecified) | ? | 5% | -4% | 3% | ?
COC(=O)c1ccc(N2CCN(S(=O)(=O)c3ccc4ccccc4c3)CC2)c([N+](=O)[O-])c1 | 21µM* | -16% | 30% | 4% | 16µM*
CCOc1cc(/C=C2\N=C(C)OC2=O)cc(Br)c1OCCc1ccccc1 | -6% | -1% | -12% | 5% | -22%
CCCCNC(=O)c1cc(-c2ccccc2)sc1N | 16µM* | / | / | / | 15µM*
CCc1ccc(/C(C)=N/NC(=O)c2ccccn2)cc1 | 4% | -8% | ? | 6% | -3%
CCn1c(=O)c(C(=O)NCc2ccc(Cl)cc2)c(O)c2ccccc21 | ? | 6% | ? | / | 21µM*
Cc1ccc(-c2nc3sc(C(N)=O)c(N)c3c3c2CCCC3)cc1 | ? | -2% | -43% | -1% | ?
Cc1ccc(NC(=S)N2CCN(Cc3ccc4c(c3)OCO4)CC2)c(C)c1 | -18% | / | / | / | -4%
O=C(CN1C(=O)NC(Cc2c[nH]c3ccccc23)C1=O)Nc1cccc(S(=O)(=O)N2CCCC2)c1 (stereo unspecified) | ? | ? | -9% | -3% | ?
CC(C)C[C@H](N)c1cn([C@@H](CCCCN)C(=O)N2CCNCC2)nn1 | 6.5µM* | -5% | -18% | 4% | 8.2µM*
Cc1ccc(C(=O)COc2ccccc2-c2ccccc2)cc1 | 26µM* | ? | ? | ? | 23µM*
COc1cc2c(cc1OC)-c1nnc(-c3cccs3)n1C1(CCCC1)C2 | 21µM* | -11% | 11% | 0% | 21µM*
CSc1ccc(CN2C(=O)C(F)(F)Oc3c(C(C)=O)cccc32)cc1 | 16µM* | / | / | / | 18µM*
Cc1ccc(O)c(CNc2cccc(C)n2)c1 | -7% | 25% | -23% | / | 6%
COc1ccccc1NC(=O)CC1S/C(=N/N=C(\C)C2CCCCC2)NC1=O (stereo unspecified) | -20% | 0% | -13% | 3% | -26%
O=c1cc(Cl)c(-c2ccccc2)nn1Cc1ccc(Cl)cc1 | ? | -2% | -1% | / | -24%
Cc1ccc(-c2onc(C)c2C)cc1S(=O)(=O)NC1CCCCC1 | 26µM* | / | / | -5% | ?
CCCCn1c(CCNC(=O)c2ccco2)nc2ccccc21 | ? | -7% | -16% | 5% | ?
Cc1cccc(Nc2nc(N)nc(CCl)n2)c1 | 21µM* | 10µM* | ? | 1% | 13µM*
CSc1ccc(C2=CC(=O)C[C@H](c3ccc4c(c3)OCO4)C2)cc1 | ? | / | / | 3% | ?
SMILES | DT40 TDP1 no CPT | Gal4-VP16 FLuc | RORg inh | TDP1 inh | TDP1 cell CPT
FC(F)(F)c1cccc(Cc2noc(CN3CCCC(OCc4ccccn4)C3)n2)c1 (stereo unspecified) | 23µM* | 2% | 33% | 3% | 18µM*
COc1cccc(C2C(C(N)=O)=C(C)Nc3nc(-c4cccc(Cl)c4)nn32)c1 (stereo unspecified) | -7% | -3% | -30% | 0% | -5%
Cn1ccc2c(-c3cccc(C=O)c3)cc3c(c21)C1CCC3C1 (stereo unspecified) | ? | / | / | / | 23µM*
CCCn1c(N)c(C(=O)CSc2n[nH]c(-c3ccc(C)cc3)n2)c(=O)[nH]c1=O | -17% | / | / | 6% | ?
S=C(NCc1ccccc1)NCc1ccccc1Cl | 6% | 20µM* | 13µM* | 0% | -2%
CCn1c(C)nnc1SCC(=O)Nc1ccc(Cl)cc1 | 1% | 5% | 41% | / | -6%
COc1ccccc1NC(=O)c1cnc(SCC(=O)NCCc2ccccc2)n(C)c1=O | 10µM* | / | / | 0% | 16µM*
CCOC(=O)C1CCCN(C(=O)CSc2ccc(Br)cc2)C1 (stereo unspecified) | 18µM* | -17% | 6% | 5% | 13µM*
Cc1ccc(CCSc2ccc(F)cc2)cn1 | ? | -7% | -25% | 0% | 1%
CNC(=O)c1cc2c(=O)n3cc(C)ccc3nc2n(Cc2ccco2)c1=N | / | ? | 11µM* | -2% | /
CCOC(=O)c1cc(=O)n2nc(-c3ccccc3F)nc2s1 | 23µM* | 3% | -10% | -4% | ?
O=C(COc1ccc2c(c1)OCO2)Nc1nccs1 | -25% | ? | 10µM* | 2%[0.0935 µM] | -4%
O=C(NCCCN1CCCCCC1)C(c1ccccc1)C1CCCCC1 (stereo unspecified) | 16µM* | / | / | ? | ?
C[n+]1ccccc1/C=C/c1cc(Br)ccc1O | -3% | -3% | -1% | / | -3%
Cn1nnc(NC(=O)CSc2ccc(Cl)cc2)n1 | -26% | -13% | 5% | -2% | -25%
CC1CCCCC1NC(=O)CCCCn1c(=O)[nH]c2ccsc2c1=O (stereo unspecified) | -2% | 1% | -14% | -15% | 12%
CCOc1ccc(-n2c(=O)c3sccc3n(CC(=O)Nc3cccc(OC)c3)c2=O)cc1 | -23% | -8% | 9% | ? | ?
CCc1ccc(S(=O)(=O)c2cn(CC(=O)Nc3ccc(F)c(Cl)c3)c3ccccc3c2=O)cc1 | ? | / | / | 9% | ?
CCOCCCNC(=O)c1c(NC(=O)c2nc(SCC)ncc2Cl)sc2c1CCCC2 | 10µM* | / | / | / | ?

Source: PubChem (National Center for Advancing Translational Sciences (NCATS))
